Inconclusive results are not listed. Unmarked numbers belong to inactive results. Calls of active or inactive are those of the source. The call rests on the fitted dose curve; in most records, active means well fitted inhibition curve with a large enough effect; inconclusive means small, poorly fitted or top-dose-only effect; inactive means no such curve, though single readings can be large or run the other way.
What follows are molecules tested on Zika virus NS2B-NS3 protease (unlinked complex) (assay: Primary screen GU Rhodamine qHTS for Zika virus inhibitors: Unlinked NS2B-NS3 protease assay (AID 1347159; further: nearly all actives have a fitted effect of over 60% in size)). Settings: Recombinant ZIKV NS2B-NS3 protease, Rhodamine110 substrate fluorescence; series mostly up to 107 µM; activity change, negative = inhibition: at the top concentration.
Procedure, shortened: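 Percent inhibition came from the 15-min rise in Rhodamine110 fluorescence (1.5 microM substrate, ~15% conversion), normalized to no-inhibitor and no-enzyme wells and Hill-fitted. Unlinked protease, 25 nM, pH 8.0 Tris buffer; compounds up to 114 microM, 15-min preincubation.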
On the % scale 0 is the no-effect control and ±100 the full control effect; potency means the concentration at half of the fitted maximal effect.

Row | Compound | activity change, negative = inhibition | Potency
1 | CN1CCc2cc(Cl)c(O)cc2[C@@H](c2cccc3c2OCC3)C1 | 18.3% | –
2 | C[C@@H]1CC2OC(=O)C3=C2C(CCC3O)[C@@]12C[C@@H](c1ccoc1)OC2=O (some centres undefined) | 10.8% | –
3 | CC(O)C(O)/C=C/C=C/C(=O)O[C@@H]1C=C(C(=O)O)[C@](O)(CO)[C@@]2(C)CCCC(C)(C)[C@H]12 (some centres undefined) | -7.86% [at 57.1 µM] | –
4 | COC(=O)Cn1nc(-c2cccc(OC)c2)c2ccccc21 | -16.8% | –
5 | CC(=O)OCC1=C[C@@H]2OC(=O)C3=CO[C@@H](O[C@@H]4O[C@H](CO)[C@@H](O)[C@H](O)[C@H]4O)[C@H]1[C@@H]32 | 10.4% [at 57.1 µM] | –
6 | C=C1CCC2(OC1)OC1CC3C4CC=C5CC(O)CC(O[C@@H]6OC[C@H](OC(=O)C(O)C(C)CC)[C@H](O)[C@H]6O[C@@H]6O[C@@H](C)[C@H](O)[C@@H](O)[C@H]6O)C5(C)C4CCC3(C)C1C2C (some centres undefined) | 74.5% [at 32.5 µM] | –
7 | COc1c2ccoc2nc2c(OC)c(O[C@@H]3O[C@@H](C)[C@H](O)[C@@H](O[C@@H]4O[C@H](CO)[C@@H](O)[C@H](O)[C@H]4O)[C@H]3OC(C)=O)ccc12 | 3.56% [at 32.5 µM] | –
8 | CC(C)C(NC(=O)c1ccc(O)cc1)C(=O)N1CCCC1C(=O)Nc1c(O)cccc1C(=O)O (centres undefined) | -5.96% [at 57.1 µM] | –
9 | CC1OC(O[C@@H]2[C@@H](O)[C@H](OC(=O)[C@]34CCC(C)(C)C[C@H]3C3=CCC5[C@@]6(C)CC[C@H](O[C@@H]7O[C@H](C(=O)O)[C@@H](O)[C@H](O[C@@H]8OC[C@@H](O)[C@H](O)[C@H]8O)[C@H]7O[C@@H]7O[C@H](CO)[C@H](O)[C@H](O)[C@H]7O)[C@@](C)(C=O)C6CC[C@@]5(C)[C@]3(C)C[C@H]4O)O[C@H](C)[C@@H]2OC2OC(C)C(OC3OCC(O)C(O)C3O)C(O)C2O)C(O)C(O)C1O (some centres undefined) | 7.56% [at 19.1 µM] | –
10 | COc1ccc(C(=O)CC(=O)O)c2c1C=CC(C)(C)O2 | -28.2% | –
11 | CC1(C(=O)O)CCCC2(C)C3CCC4CC3(CCC12)CC4(O)CO (centres undefined) | 3.64% | –
12 | c1ccc2c(Nc3nnc(-c4ccncc4)s3)cccc2c1 | 24.7% | –
13 | OC[C@H]1O[C@@H](OC[C@H]2O[C@@H](OCc3ccccc3)[C@H](O)[C@@H](O)[C@@H]2O)[C@H](O)[C@@H](O)[C@@H]1O | 1.01% [at 57.1 µM] | –
14 | O=[N+]([O-])c1cc(Cl)ccc1S(=O)(=O)N1CCN(Cc2ccccc2)CC1 | -0.775% | –
15 | CCC(C)C1NC(=O)C2C(C)CCN2C(=O)C(CC(O)CO)OC(=O)CCNC(=O)C(C)N(C)C(=O)C(C(C)C)N(C)C1=O (centres undefined) | 0.0758% [at 32.5 µM] | –
16 | COC(=O)C1=COC(O[C@@H]2O[C@H](COC(=O)/C=C/c3ccc(O)cc3)[C@@H](O)[C@H](O)[C@H]2O)C2C(CO)=CCC12 (some centres undefined) | -22.5% [at 57.1 µM] | –
17 | O=C(Nc1ccn(Cc2c(F)cccc2C(F)(F)F)n1)c1c(F)cccc1F | -4.4% [at 32.5 µM] | –
18 | CC[C@@H](C)[C@H](N)C(=O)N1Cc2ccccc2C1 | 85.4% | –
19 | C[C@H]1[C@@H](O)[C@H](O)C2[C@]3(C)C([C@@H](O)[C@H]4OC(=O)[C@@H]1[C@@]24C)[C@](C)(O)C=C[C@H]3O[C@@H]1O[C@H](CO)[C@@H](O)[C@H](O)[C@H]1O (some centres undefined) | 2.36% [at 57.1 µM] | –
20 | CC(=O)N[C@H]1[C@H](O[C@H]2CC[C@]3(C)C4CC=C5[C@@H]6CC(C)(C)CC[C@]6(C(=O)O)[C@H](O)C[C@@]5(C)[C@]4(C)CC[C@H]3C2(C)C)O[C@H](CO)[C@@H](O)[C@@H]1O (some centres undefined) | 12.8% [at 32.5 µM] | –

Row | Compound | activity change, negative = inhibition | Potency
21 | CC1(C)CC=C(C#Cc2ccccc2)c2cc(/C=C/c3ccc(C(=O)O)cc3)ccc21 | – | 6.31 µM (active)
22 | C=C1CCC2[C@](C)(CO)CCC[C@@]2(C)[C@@H]1CCC1=CCOC1=O (some centres undefined) | -17.8% | –
23 | COc1ccc(-n2c(SCC#N)nc3sc4c(c3c2=O)CCCC4)cc1 | 0.221% | –
24 | NC1Nc2ccccc2C1(N)CC1NC(=O)C(Cc2ccccc2)NC(=O)C(Cc2ccccc2)NC1=O (centres undefined) | 18.1% [at 57.1 µM] | –
25 | O=C(/C=C/C=C/c1ccc2c(c1)OCO2)N1CCCCC1 | -0.191% | –
26 | CC1=C2C[C@H]3OC(=O)[C@H](O)[C@@]4(O)[C@@H](C)[C@@H](O)[C@H](O)C([C@@]2(C)[C@H](O)[C@@H](O)C1)[C@@]34C (some centres undefined) | 17.4% | –
27 | N#Cc1cccc(-c2nc(-c3cccnc3)no2)c1 | 5.62% [at 57.1 µM] | –
28 | CC(=O)O[C@@H]1C[C@@H](C)[C@](O)(CCC2=CC(=O)OC2)[C@@]2(C)CCCC(C)(C)C12 (some centres undefined) | 3.93% | –
29 | O=C(/C=C/c1ccc(O)cc1)OCC1OC(O)C(OC2OC(CO)C(O)C(O)C2O)C(O)C1O (centres undefined) | 13.9% [at 57.1 µM] | –
30 | N#Cc1cc(-c2n[nH]c(-c3ccncc3)n2)ccn1 | 1.37% | –
31 | Cc1cc(C(=O)N2Cc3cnn(C)c3Nc3ccccc32)ccc1CNC(=O)N1CCN(Cc2cc(O)cc(O)c2)CC1 | 65.7% | –
32 | CC1=CC(=O)CC(C)(C)C1CO[C@@H]1O[C@H](CO)[C@@H](O)[C@H](O)[C@H]1O (some centres undefined) | 4.55% | –
33 | COc1cc(CC2COC(c3ccc(OC4OC(CO)C(O)C(O)C4O)c(OC)c3)C2CO)ccc1O (centres undefined) | -4% [at 57.1 µM] | –
34 | CC(=O)O[C@@H]1[C@H](O[C@@H]2O[C@H](CO)[C@@H](O)[C@H](O)[C@H]2O)[C@@H](O[C@@H]2O[C@@H](C)[C@H](O)[C@@H](O[C@@H]3O[C@H](CO)[C@@H](O)[C@H](O)[C@H]3O)[C@H]2O)[C@H](OC(=O)[C@]23CCC(C)(C)C[C@H]2C2=CCC4[C@@]5(C)C[C@H](O)[C@H](O[C@@H]6O[C@H](C(=O)O)[C@@H](O)[C@H](O)[C@H]6O)[C@@](C)(C(=O)O)C5CC[C@@]4(C)[C@]2(C)CC3)O[C@@H]1C (some centres undefined) | 16.2% [at 19.1 µM] | –
35 | O=C(O)c1cccc(C(=O)CCC2OC(n3cnc4c(=O)[nH]cnc43)C(O)C2O)c1 (centres undefined) | 4.62% [at 57.1 µM] | –
36 | O=C(CC1CC(c2ccc(F)cc2F)=NO1)N1CCOCC1 (centres undefined) | 10.3% | –
37 | Cc1occc(=O)c1O[C@@H]1O[C@H](CO)[C@@H](O)[C@H](O)[C@H]1O | 5.42% | –
38 | CC(C)c1ccc2c(c1)CCC1[C@](C)(C(=O)O)CCC[C@]21C (some centres undefined) | – | 20 µM (active)
39 | C/C(=C\C(=O)C[C@@]12C(=O)O[C@]3(C)CC[C@H]1C[C@H]23)C(N)=O | -24.6% | –

Source: PubChem BioAssay (NCATS)
